About 2,000 (36%) of roughly 5,500 compounds were called active. About 18% were inconclusive and are not listed. This is one part of the list. Values without a mark were called inactive. Cut-off read from the data, not from the text of the source: active = normalized growth mostly below about 0.91 (no sharp cut-off); inconclusive = no clear call, values can overlap the other calls; inactive = mostly above about 0.92.
Assay: chemical genetic growth profiling, strain panel (AID 1159580);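 note: tested at 20 µM; growth read once vehicle control cultures reached saturation at 30 °C; 1 = growth at the plate median or of vehicle wells; lower values mean less growth of the strain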
Settings: S. cerevisiae deletion strains, growth OD

CC(C(=O)O)[C@H]1CCC2C3CC=C4C[C@@H](O)CC[C@]4(C)C3CC[C@@]21C (stereo not given in full)
normalized growth (locus YAL021C, strain ccr4, active compounds read low): 0.939 | normalized growth (locus YAL026C, strain drs2, active compounds read low): 0.627 (active) | normalized growth (locus YAL030W, strain snc1, active compounds read low): 1.03 | normalized growth (locus YBL061C, strain skt5, active compounds read low): 1.03 | normalized growth (locus YBR009C, strain hhf1, active compounds read low): 0.979 | normalized growth (locus YBR023C, strain chs3, active compounds read low): 1 | normalized growth (locus YBR171W, strain sec66, active compounds read low): 1.02 | normalized growth (locus YBR231C, strain swc5, active compounds read low): 1.04 | normalized growth (locus YBR279W, strain paf1, active compounds read low): 1.02 | normalized growth (locus YCL011C, strain gbp2, active compounds read low): 1.03 | normalized growth (locus YCL016C, strain dcc1, active compounds read low): 0.977 | normalized growth (locus YCL061C, strain MRC1, active compounds read low): 1 | normalized growth (locus YCL069W, strain vba3, active compounds read low): 1.03 | normalized growth (locus YCR088W, strain abp1, active compounds read low): 1.04 | normalized growth (locus YDL005C, strain med2, active compounds read low): 1.05 | normalized growth (locus YDL040C, strain nat1, active compounds read low): 1.04 | normalized growth (locus YDR001C, strain nth1, active compounds read low): 1.04 | normalized growth (locus YDR069C, strain doa4, active compounds read low): 0.988 | normalized growth (locus YDR137W, strain rgp1, active compounds read low): 0.562 (active) | normalized growth (locus YDR159W, strain sac3, active compounds read low): 1.04 | normalized growth (locus YDR195W, strain ref2): 1.35 [resistant] (active) | normalized growth (locus YDR297W, strain sur2, active compounds read low): 1.02 | normalized growth (locus YDR334W, strain swr1, active compounds read low): 1.05 | normalized growth (locus YDR335W, strain msn5, active compounds read low): 1.02 | normalized growth (locus YDR392W, strain spt3, active compounds read low): 0.733 (active) | normalized growth (locus YEL003W, strain gim4, active compounds read low): 1.02 | normalized growth (locus YEL037C, strain rad23, active compounds read low): 1.03 | normalized growth (locus YEL061C, strain CIN8 (second series), active compounds read low): 1.05 | normalized growth (locus YER015W, strain faa2, active compounds read low): 1.01 | normalized growth (locus YER016W, strain bim1, active compounds read low): 1.04 | normalized growth (locus YER111C, strain swi4, active compounds read low): 1.02 | normalized growth (locus YER155C, strain BEM2 (second series), active compounds read low): 1.08 | normalized growth (locus YFR010W, strain ubp6, active compounds read low): 0.953 | normalized growth (locus YGL167C, strain pmr1, active compounds read low): 1.03 | normalized growth (locus YGL173C, strain kem1, active compounds read low): 0.981 | normalized growth (locus YGL227W, strain vid30, active compounds read low): 1.04 | normalized growth (locus YGL240W, strain doc1, active compounds read low): 1.03 | normalized growth (locus YGL253W, strain hxk2, active compounds read low): 0.989 | normalized growth (locus YHR013C, strain ard1, active compounds read low): 1.04 | normalized growth (locus YHR027C, strain rpn1, active compounds read low): 1.02 | normalized growth (locus YHR030C, strain SLT2, active compounds read low): 1.04 | normalized growth (locus YHR079C, strain IRE1, active compounds read low): 1.03 | normalized growth (locus YHR142W, strain chs7, active compounds read low): 0.967 | normalized growth (locus YJL092W, strain hpr5, active compounds read low): 1.02 | normalized growth (locus YJL095W, strain BCK1 (second series), active compounds read low): 1.03 | normalized growth (locus YJL095W, strain BCK1, active compounds read low): 1.02 | normalized growth (locus YJL115W, strain asf1, active compounds read low): 1.04 | normalized growth (locus YJL129C, strain trk1, active compounds read low): 1.03 | normalized growth (locus YJL154C, strain vps35, active compounds read low): 1.04 | normalized growth (locus YJL164C, strain tpk1, active compounds read low): 0.973 | normalized growth (locus YJL166W, strain qcr8, active compounds read low): 0.97 | normalized growth (locus YJL187C, strain SWE1, active compounds read low): 1.01 | normalized growth (locus YJR066W, strain TOR1, active compounds read low): 0.98 | normalized growth (locus YKL160W, strain elf1, active compounds read low): 1 | normalized growth (locus YKR026C, strain gcn3, active compounds read low): 1.04 | normalized growth (locus YKR091W, strain srl3, active compounds read low): 1.05 | normalized growth (locus YLL001W, strain dnm1, active compounds read low): 1.01 | normalized growth (locus YLL026W, active compounds read low): 1.03 | normalized growth (locus YLL041C, strain sdh2, active compounds read low): 1.03 | normalized growth (locus YLR027C, strain aat2, active compounds read low): 1.01 | normalized growth (locus YLR113W, strain HOG1, active compounds read low): 1.06 | normalized growth (locus YLR221C, strain rsa3, active compounds read low): 0.996 | normalized growth (locus YLR258W, strain gsy2, active compounds read low): 1.02 | normalized growth (locus YLR262C, strain YPT6 (second series), active compounds read low): 0.485 (active) | normalized growth (locus YLR320W, strain mms22, active compounds read low): 0.919 | normalized growth (locus YLR342W, strain FKS1, active compounds read low): 1.03 | normalized growth (locus YLR357W, strain rsc2, active compounds read low): 1.1 | normalized growth (locus YLR370C, strain arc18, active compounds read low): 1.01 | normalized growth (locus YLR384C, strain iki3, active compounds read low): 1.04 | normalized growth (locus YML120C, strain ndi1, active compounds read low): 1.01 | normalized growth (locus YMR058W, strain fet3, active compounds read low): 1 | normalized growth (locus YMR125W, strain sto1, active compounds read low): 1.03 | normalized growth (locus YMR129W, active compounds read low): 1.03 | normalized growth (locus YMR205C, strain PFK2, active compounds read low): 1.02 | normalized growth (locus YMR231W, strain pep5, active compounds read low): 1.02 | normalized growth (locus YNL071W, strain lat1, active compounds read low): 0.989 | normalized growth (locus YNL183C, strain NPR1, active compounds read low): 0.971 | normalized growth (locus YNL209W, strain ssb2, active compounds read low): 1.03 | normalized growth (locus YNL248C, strain rpa49, active compounds read low): 0.963 | normalized growth (locus YNL322C, strain KRE1 (second series), active compounds read low): 1.06 | normalized growth (locus YNR049C, strain mso1, active compounds read low): 1.05 | normalized growth (locus YOR001W, strain rrp6, active compounds read low): 0.997 | normalized growth (locus YOR070C, strain gyp1, active compounds read low): 0.962 | normalized growth (locus YOR080W, strain dia2, active compounds read low): 1.03 | normalized growth (locus YOR083W, strain WHI5, active compounds read low): 0.983 | normalized growth (locus YOR106W, strain vam3, active compounds read low): 1.01 | normalized growth (locus YOR231W, strain MKK1, active compounds read low): 1.06 | normalized growth (locus YOR265W, strain rbl2, active compounds read low): 1.02 | normalized growth (locus YOR270C, strain vph1, active compounds read low): 0.961 | normalized growth (locus YOR290C, strain snf2, active compounds read low): 0.995 | normalized growth (locus YPL051W, strain arl3, active compounds read low): 0.963 | normalized growth (locus YPL078C, strain atp4, active compounds read low): 1 | normalized growth (locus YPL106C, strain sse1, active compounds read low): 1.26 [resistant] (active) | normalized growth (locus YPL240C, strain hsp82, active compounds read low): 1.04 | normalized growth (locus YPL256C, strain CLN2, active compounds read low): 1.06

— PubChem BioAssay AID1159580 (chemical genetic matrix, 2015)
